Source: PubChem BioAssay
In the library only some 2.5% were active in any assay of this set; here they are far more common.
MEKK2wt PB1 HTS – raises or lowers MEK5 binding to wildtype human MEKK2 PB1 domain. hit rate 1.1% among 290,000. bead flow cytometry, Alexa488-MEK5 binding to MEKK2 WT; actives lie on both sides. binding response (% of control), % at 10 µM; in the data active = binding response below about 67% or above about 130%
MEKK3 PB1 HTS – MEKK3-MEK5 PB1 interaction, increase or decrease; Q99759; bead-based flow cytometry, Alexa488-MEK5 binding to MEKK3; actives lie on both sides; 0 = blocked by unlabeled MEK5, 100 = vehicle; binding response (% of control), % at 10 µM; hit rate 1.4% among 290,000;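 active = binding response more than 3 SD above or below the average of its plate-row segment, actives on both sides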;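 also: Alexa488 bead fluorescence after subtracting the streptavidin-only scavenger bead signal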
MEKK2mut PB1 HTS – signal of MEK5 binding to mutant human MEKK2 PB1 domain; bead flow cytometry, Alexa488-MEK5 binding to MEKK2 mutant; AID 1530; hit rate 0.35% among 290,000; percent response, % at 10 µM; in the data active = percent response above about 24%, passing the limit was not always enough
GRK2 inh – blocks RNA aptamer binding to human GRK2; AID 488847; bead flow cytometry, FAM-aptamer displacement from GRK2; inhibition of aptamer binding, % at 10 µM; P25098; hit rate 0.59% among 330,000;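 active = inhibition of aptamer binding above 40%, roughly 3 SD of noise, on plates passing a quality check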;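 also: median bead fluorescence of bound FAM aptamer so fluorescent compounds give negative values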
MEKK2wt confirm – raises or lowers MEK5 binding to wildtype human MEKK2, retest | shares compounds with MEKK3 PB1 HTS | bead flow cytometry, Alexa488-MEK5 binding to MEKK2 WT; actives lie on both sides | binding response (% of control), % at 10 µM | hit rate 2.4% among 5,900; in the data active = binding response below about 16% or above about 210%; inactive = in between
MEKK2mut-MEK5 – signal of MEK5 binding to mutant human MEKK2, retest; percent response, % at 10 µM; hit rate 2% among 5,900; shares compounds with MEKK3 PB1 HTS; bead flow cytometry, Alexa488-MEK5 binding to MEKK2 mutant; in the data active = percent response mostly above about 71%, no sharp cut-off; inactive = mostly below about 38%;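 also: higher means compound restores mutant binding toward wildtype level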
MEKK3-MEK5 inh – confirmation of inhibitors of MEK5 binding to human MEKK3; shares compounds with MEKK3 PB1 HTS; bead flow cytometry, Alexa488-MEK5 binding to MEKK3; hits give low values; binding response (% of control), % at 10 µM; hit rate 1.8% among 5,900;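 active = binding response below 72% of control, or above a set upper limit, though filed actives all read lower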;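 also: 100% = DMSO only wells and 0% = binding blocked by excess unlabeled MEK5; lower values mean stronger disruption of MEK5 binding to MEKK3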
* hit, by the source's call; · = no result shown; [ ] = dose if it differs, or a comment.

SMILES | MEKK2wt PB1 HTS | MEKK3 PB1 HTS | MEKK2mut PB1 HTS | GRK2 inh | MEKK2wt confirm | MEKK2mut-MEK5 | MEKK3-MEK5 inh
O=C(CCn1cnnn1)Nc1ccc(F)cc1 | 96 | 91 | -1 | 0 | · | · | ·
O=C(O)c1cccc([N+](=O)[O-])c1C(=O)Nc1ccc2ccccc2c1 | 100 | 104 | 0 | 1 | · | · | ·
Cc1cc2cc(CN(CC3CCCO3)C(=S)NCc3ccco3)c(=O)[nH]c2cc1C (stereo not given) | 103 | 147* | 0 | 0 | 102 | -1 | 100
CCOc1ccccc1NC(=O)CSc1nnc2ccc(-c3ccncc3)nn12 | 98 | 103 | -4 | 1 | · | · | ·
Cc1cc(C)n2nc(C(=O)N3CCCC(Nc4ccc(C(C)C)cc4)C3)cc2n1 (stereo not given) | 100 | 103 | 1 | 4 | · | · | ·
NC1=NC[C@H](Cc2ccc(O)cc2)N1CCC12CC3CC(CC(C3)C1)C2 | 138* | 108 | 21 | 0 | 128 | 8 | 100
Cc1ccc(/C=N/NC(=O)CCCOc2ccc(Cl)cc2Cl)cc1 | 101 | 137* | -1 | 0 | 98 | -6 | 98
CN1CC[C@]2(CCN3CCc4c(oc5ccccc45)[C@@H]3C2)N(C)C1=O | · | · | · | 2 | · | · | ·
Cc1cc(C)cc(NC(=O)C2CCCN2S(=O)(=O)c2ccc3c(c2)C(C)(C)C(=O)N3C)c1 (stereo not given) | 93 | 95 | 0 | 2 | · | · | ·
Cc1cccc2sc(NC(=O)CN3C(=O)C4CC=CCC4C3=O)nc12 (stereo not given) | 129 | 148* | 8 | 0 | 104 | 3 | 108
COc1ccc(NC(=O)N2CCN(c3cccc(C(F)(F)F)c3)CC2)cc1 | 0.0*[inhibitor] | 0.0*[inhibitor] | -21 | 0 | 97 | -4 | 101
Cc1nnc(NC(=O)C2CC(=O)N(c3ccc4c(c3)OCCO4)C2)s1 (stereo not given) | · | · | · | 6 | · | · | ·
O=C(O/N=C(/c1ccccc1)c1ccncc1)c1cccc(F)c1 | 93 | 110 | -12 | 2 | · | · | ·
COc1cc(-c2nnn(CC(=O)NC3CCS(=O)(=O)C3)n2)ccc1OCc1ccccc1 (stereo not given) | 0.0*[inhibitor] | 0.0*[inhibitor] | -24 | 0 | 105 | 1 | 106
CN1CCc2c(sc(NC(=O)c3ccc4ccccc4c3)c2C(N)=O)C1 | 135* | 106 | 19 | 3 | 151 | 23 | 108
CCCOc1ccc(C2=NNC(c3cccs3)=Nc3ccc(OC)cc32)cc1 | 87 | 141* | 6 | 5 | 101 | 1 | 107
CCOc1cc(CNC2CCCC2)cc(Cl)c1OCc1ccc(F)cc1 | 144* | 101 | 14 | 0 | 149 | 26 | 97
Cc1onc(-c2ccccc2)c1C(=O)NCc1ccc2c(c1)OCO2 | -6.0*[inhibitor] | 102 | 1 | 1 | 105 | 2 | 104
COc1ccc2c(-c3ccccc3)cc(SCC(N)=O)nc2c1 | 9.0*[inhibitor] | 105 | 115* | 0 | 101 | -1 | 99
COC(=O)c1ccc(OC(=O)c2cccnc2)cc1 | 106 | 128* | 0 | 0 | 97 | -7 | 95
COc1cccc(-c2ccc(NC(=O)C3CCCN(Cc4cnn(C(C)C)c4)C3)cc2)c1 (stereo not given) | 147* | 107 | 16 | 0 | 141 | 28 | 108
CCN(CC)CCN(C(=O)/C=C/c1cccs1)c1nc2ccc(F)cc2s1 | 121 | 96 | 8 | 0 | · | · | ·
C/C(=N\NC(=O)CNC(=O)C(c1ccccc1)c1ccccc1)c1ccc(C(C)(C)C)cc1 | 108 | 162* | 1 | 0 | 106 | -1 | 98
COc1ccccc1NC(=O)C(CC=C(Cl)Cl)C(C)=O (stereo not given) | 104 | 100 | 2 | 0 | · | · | ·
Cc1cccc(NC(=O)CCNC(=O)c2ccco2)c1 | 106 | 102 | 0 | 3 | · | · | ·
CCN(c1ccccc1)S(=O)(=O)c1cc(C(=O)Nc2ccccc2Cl)ccc1F | 100 | 66*[inhibitor] | 1 | 3 | 92 | -3 | 100
COc1ccc2nc(NC(=O)c3ccccc3[N+](=O)[O-])sc2c1 | 109 | 108 | 13 | 0 | · | · | ·
O=C(COC(=O)COc1ccc2c(c1)CCC2)Nc1ccccc1C(F)(F)F | · | · | · | 0 | · | · | ·
